Assay [1] in a line: qHTS of pediatric cancer cell lines to identify multiple opportunities for drug repurposing: Confirmatory screen for U-2 OS cells (AID 1347122). Also: nearly all actives have a fitted effect of over 65% in size. Also: potency is read from the fitted curve at half-maximal effect. In short, it runs like this: (§1)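 Viability after 48 h compound treatment at 37C, 500-1,000 cells/well, read as ATP luminescence with CellTiter-Glo. Primary screens used 11-point (MIPE, 0.78 nM-46 µM) or 8-point (NPC, 0.59 nM-46 µM) final concentrations; follow-up screens used 11-point dilutions.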
(In qHTS, concentration-response curves come from the screen itself.)

The nature of assay [2]: qHTS of pediatric cancer cell lines to identify multiple opportunities for drug repurposing: Confirmatory screen for Rh41 cells (AID 1347123).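 Also: 48 h compound exposure; nearly all actives have a fitted effect of over 60% in size.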 Also: potency is read from the fitted curve at half-maximal effect. In outline: as §1
The nature of assay [3]: qHTS of pediatric cancer cell lines to identify multiple opportunities for drug repurposing: Confirmatory screen for Rh30 cells (AID 1347126). Also: nearly all actives have a fitted effect of over 55% in size. Also: potency is read from the fitted curve at half-maximal effect. In outline: as §1
The nature of assay [4]: qHTS of pediatric cancer cell lines to identify multiple opportunities for drug repurposing: Confirmatory screen for Saos-2 cells (AID 1347127). Also: nearly all actives have a fitted effect of over 60% in size. Also: potency is read from the fitted curve at half-maximal effect. In outline: as §1
Assay [5] can be described thus: qHTS of pediatric cancer cell lines to identify multiple opportunities for drug repurposing: Confirmatory screen for SK-N-SH cells (AID 1347129).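 Also: cells exposed to compound for 48 h before viability read; nearly all actives have a fitted effect of over 60% in size.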 Also: potency is read from the fitted curve at half-maximal effect. In outline: as §1
In assay [6] the test system is Zika virus NS2B-NS3 protease. Nature of the assay: Primary screen GU AMC qHTS for Zika virus inhibitors (AID 1347154). Also: nearly all actives have a fitted effect of over 70% in size. Also: potency is read from the fitted curve at half-maximal effect.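 As to activity change, negative = inhibition: 0% = no-inhibitor control and -100% = no-enzyme control.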 In short, it runs like this:
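Unlinked Zika NS2B hydrophilic domain–NS3 protease complex at 25 nM in 10 mM Tris-HCl pH 8.0, 0.01% Tween 20, with an AMC peptide substrate. Fluorescence change (340/450 nm) over 15 min at room temperature, normalized to controls, fitted to 4-parameter Hill.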

Assay [7] can be described thus: qHTS of pediatric cancer cell lines to identify multiple opportunities for drug repurposing: Confirmatory screen for RD cells (AID 1347124).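 Also: cells exposed to compound for 48 h before viability readout; nearly all actives have a fitted effect of over 65% in size.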 Also: potency is read from the fitted curve at half-maximal effect. In short, it runs like this:
as §1

Assay [8] is described as follows: qHTS of pediatric cancer cell lines to identify multiple opportunities for drug repurposing: Confirmatory screen for OHS-50 cells (AID 1347128).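 Also: compound exposure lasted 48 h at 37 degrees C; % is scaled to controls: 0 for no effect and ±100 for the full control effect; nearly all actives have a fitted effect of over 55% in size.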 In short, it runs like this: as §1
Assay [9] is described as follows: qHTS of pediatric cancer cell lines to identify multiple opportunities for drug repurposing: Confirmatory screen for Rh18 cells (AID 1347125). Also: % is scaled to controls: 0 for no effect and ±100 for the full control effect; nearly all actives have a fitted effect of over 55% in size. In short, it runs like this:
as §1

Assay [10] in a line: Confirmatory screen GU Rhodamine qHTS for Zika virus inhibitors qHTS (AID 1347157).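 Also: plate controls were no-inhibitor wells for no effect and no-enzyme wells for full effect; nearly all actives have a fitted effect of over 70% in size.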 In outline: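 Compounds, tested up to 114 microM, were incubated for 15 minutes with 25 nM unlinked NS2B-NS3 protease at pH 8.0. Cleavage of 1.5 microM Rhodamine110 substrate was then followed by fluorescence for 15 minutes.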
The subject of assay [11] is Zika virus NS2B-NS3 protease (unlinked complex). The assay can be described thus: Primary screen GU Rhodamine qHTS for Zika virus inhibitors: Unlinked NS2B-NS3 protease assay (AID 1347159). Also: % is scaled to controls: 0 for no effect and ±100 for the full control effect; nearly all actives have a fitted effect of over 60% in size. In outline:
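Noncovalent NS2B hydrophilic domain/NS3 protease complex (25 nM final) in 10 mM Tris-HCl pH 8.0, 0.01% Tween 20, preincubated 15 min with compounds (up to 114 microM), then 1.5 microM Rhodamine110 substrate. Fluorescence change over 15 min fitted to 4-parameter Hill.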

The nature of assay [12]: Confirmatory screen NINDS Rhodamine qHTS for Zika virus inhibitors (AID 1347161). Also: nearly all actives have a fitted effect of over 60% in size. Also: potency is read from the fitted curve at half-maximal effect.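 As to activity change, negative = inhibition: series mostly up to about 110 µM; plate controls were no-inhibitor control for no effect and no-enzyme control for full effect.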 In short, it runs like this: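 Percent inhibition, normalized to uninhibited and enzyme-free controls, is fitted to a 4-parameter Hill equation. Fluorescence change comes from a 15-min cleavage of 1.5 microM bis-peptide Rhodamine110 substrate by 25 nM linked NS2B-NS3 at room temperature.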

The next assay concerns the target Furin (Homo sapiens) (UniProt P09958). The assay can be described thus: Furin counterscreen qHTS for Zika virus inhibitors (AID 1347149). Also: nearly all actives have a fitted effect of over 70% in size. Also: potency is read from the fitted curve at half-maximal effect.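 As to activity change, negative = inhibition: purified recombinant full-length human furin enzyme at 5 nM; fluorescence gain from furin cutting a BOC-RVRR-AMC peptide substrate over 15 min; top concentration of the series differs between compounds; plate controls were no-inhibitor control for no effect and no-enzyme control for full effect.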 In outline: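 Fluorogenic cleavage of BOC-RVRR-AMC (2 microM final, Km ~15 µM) was monitored (ex 340, em 450 nm) at 37C after 15 min RT preincubation of 5 nM furin with compounds in HEPES pH 7.0 buffer with CaCl2 and Triton X-100. Percent inhibition was fitted to a 4-parameter Hill curve.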
A general note: The purpose of a counterscreen is to sort out artefacts and off-target activity.

Assay [13] concerns Zika virus NS2B-NS3 protease (linked construct). Nature of the assay: Confirmatory screen NINDS AMC qHTS for Zika virus inhibitors (AID 1347152). Also: nearly all actives have a fitted effect of over 70% in size. Also: potency is read from the fitted curve at half-maximal effect.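 As to activity change, negative = inhibition: top concentration of the series differs between compounds; 0% = no-inhibitor control and -100% = no-enzyme control.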 In short, it runs like this:
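IC50s from 4-parameter Hill fits of percent inhibition, based on AMC fluorescence gain (340/450 nm) over 15 min with 10 microM Bz-Nle-KRR-AMC. Enzyme: 1 nM linked NS2B-NS3 in Tris-HCl pH 8.0; 15-min compound preincubation.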

Assay [14] concerns Zika virus NS2B-NS3 protease (unlinked complex). The assay can be described thus: Confirmatory screen GU AMC qHTS for Zika virus inhibitors (AID 1347153). In short, it runs like this: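 Unlinked NS2B-NS3 complex (25 nM) in 10 mM Tris-HCl pH 8.0, 0.01% Tween 20 preincubated 15 min with compound, then 10 microM Bz-Nle-KRR-AMC (Km 18.3 µM). Fluorescence change over 15 min, normalized, Hill-fitted.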

For assay [15], the system named is Zika virus NS2B-NS3 protease (linked construct). Nature of the assay: Primary screen NINDS Rhodamine qHTS for Zika virus inhibitors (AID 1347160). Also: % is scaled to controls: 0 for no effect and ±100 for the full control effect; nearly all actives have a fitted effect of over 55% in size. In outline: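 Purified NS2B-NS3 protease with the NS2B hydrophilic domain joined by a flexible linker (25 nM) in 10 mM Tris-HCl pH 8.0, 0.01% Tween 20, preincubated 15 min at RT with compound; Rhodamine110 peptide substrate 1.5 µM; fluorescence change over 15 min; 4-parameter Hill fit.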

Inconclusive results are not listed. Unmarked numbers belong to inactive results. Calls of active or inactive are those of the source. Calls follow the shape of the dose curve; as a rule, active = well fitted curve in the direction sought with a large enough effect; inconclusive = small, poorly fitted or top-dose-only effect, or another doubt; inactive = no such curve, though single readings can be large; an effect the other way counts as inactive or inconclusive.

Furin (Homo sapiens), sequence (P09958 whole entry, looked up): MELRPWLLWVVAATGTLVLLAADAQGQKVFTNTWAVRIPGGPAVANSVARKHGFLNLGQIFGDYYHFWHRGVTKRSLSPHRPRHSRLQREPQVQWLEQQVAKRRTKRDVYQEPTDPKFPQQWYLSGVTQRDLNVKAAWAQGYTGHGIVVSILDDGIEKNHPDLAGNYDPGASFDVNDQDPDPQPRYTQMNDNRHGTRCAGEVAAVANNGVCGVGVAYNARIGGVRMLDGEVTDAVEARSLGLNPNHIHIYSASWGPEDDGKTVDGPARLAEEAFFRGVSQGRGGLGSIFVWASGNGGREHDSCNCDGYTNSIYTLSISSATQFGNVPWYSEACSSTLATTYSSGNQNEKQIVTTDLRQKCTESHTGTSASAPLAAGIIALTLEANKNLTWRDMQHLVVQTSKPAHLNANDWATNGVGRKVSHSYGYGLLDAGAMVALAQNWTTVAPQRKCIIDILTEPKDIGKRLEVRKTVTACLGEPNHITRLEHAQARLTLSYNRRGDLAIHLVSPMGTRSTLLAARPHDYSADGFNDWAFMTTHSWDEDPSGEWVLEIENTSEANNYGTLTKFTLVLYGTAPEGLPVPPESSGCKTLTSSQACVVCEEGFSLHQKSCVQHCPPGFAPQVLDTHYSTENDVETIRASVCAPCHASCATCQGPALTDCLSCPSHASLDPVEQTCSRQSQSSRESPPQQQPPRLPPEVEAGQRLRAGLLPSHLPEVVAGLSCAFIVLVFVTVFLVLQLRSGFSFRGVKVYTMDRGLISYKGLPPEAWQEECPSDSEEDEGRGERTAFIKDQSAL

As to `Nc1ncnc2c1ncn2[C@@H]1O[C@H](CO)[C@@H](O)[C@@H]1O`, the Potency was 10.4 µM (active) in assay [1], 14.7 µM (active) in [2], 11.7 µM (active) in assay [3] and 9.27 µM (active) in assay [4]. Moreover, the Potency result in assay [5] and in assay [6] was “inactive” each time.
As for `CC1(C)OC2CC3C4CC(F)C5=CC(=O)C=CC5(C)C4C(O)CC3(C)[C@]2(C(=O)CO)O1` (some centres not stated), the Potency result in [1], in assay [7], in assay [3], in assay [4], in [8] and in [5] was “inactive” in each case. In assay [6], the Potency result is “inactive”.
As for `COC1CCC(C(=O)c2ccc3nc4c(cc3c2)CCCO4)CC1` (configuration not stated), the Potency result in assay [7], in assay [9], in assay [4], in [8], in [5] and in assay [6] was “inactive” throughout.
`CC(C)CN(C[C@@H](O)[C@H](Cc1ccccc1)NC(=O)O[C@H]1CO[C@H]2OCC[C@H]21)S(=O)(=O)c1ccc(N)cc1`: the Potency entry in assay [1], in [3], in [4], in assay [8] and in assay [6] was “inactive” throughout.
Take `CN(C)CC[C@H](CSc1ccccc1)Nc1ccc(S(=O)(=O)NC(=O)c2ccc(N3CCN(Cc4ccccc4-c4ccc(Cl)cc4)CC3)cc2)cc1[N+](=O)[O-]`: the Potency in assay [1] is 0.737 µM (active); in assay [2] it was 4.65 µM (active); in [4] it was 5.85 µM (active).
With `Cc1ccc2c(c1)C(=O)[C@]1(O)CCN(c3ccccc3)C1=N2`, in [2], the Potency is 11.7 µM (active). Besides, the Potency entry in assay [7], in assay [8], in assay [5], in assay [6], in assay [10] and in assay [11] was “inactive” throughout. Besides, in assay [12], the Potency entry is “inactive”.
For `CCOC(=O)[C@H](CCc1ccccc1)N[C@@H](C)C(=O)N1CCCC1C(=O)O` (some centres not stated), the Potency was 9.27 µM (active) in [2], 13.1 µM (active) in [7], 7.37 µM (active) in assay [3] and 11.7 µM (active) in assay [4]. Besides, the Potency result (in [5]; with Furin (Homo sapiens); in assay [13]; in assay [14]; in assay [12]) was “inactive” in each case.
Take `CN(C)CCN(C)C(=O)c1ccc(NC(=O)Nc2ccc(-c3nc(N4CCOCC4)c4ccn(CC(F)(F)F)c4n3)cc2)cc1`: the Potency was 3.69 µM (active) in [1]; 0.208 µM (active) in assay [2]; 0.928 µM (active) in [7]; 0.369 µM (active) in assay [3]; 4.69 µM (active) in assay [5]. The Potency entry in assay [6] was “inactive”.
Regarding `CCC(=O)N1CCN(c2ccc(-n3c(=O)ccc4cnc5ccc(-c6cnc7ccccc7c6)cc5c43)cc2C(F)(F)F)CC1`, the Potency result in assay [1], in assay [7], in assay [3], in assay [8], in [5] and in [6] was “inactive” throughout. Moreover, the activity change, negative = inhibition in [11] was -9.09% [at 19.1 µM]; in assay [15], -4.81% [at 10.7 µM].
As for `CO[C@H]1/C=C\O[C@@]2(C)Oc3c(C)c(O)c4c(O)c(c5c(nc6cc(C)ccn65)c4c3C2=O)NC(=O)C(C)=CC=C[C@H](C)[C@H](O)[C@@H](C)[C@@H](O)[C@@H](C)[C@H](OC(C)=O)[C@H]1C`, the Potency result in [1], in assay [7], in [3], in assay [4], in assay [5] and in [6] was “inactive” each time.
With `COc1cc(CNC(=O)CCCCC=CC(C)C)ccc1O`, the Potency entry in [7], in assay [3], in assay [4], in assay [8] and in assay [6] was “inactive” throughout.
Turning to `CC1CNc2c(cccc2S(=O)(=O)N[C@@H](CCCN=C(N)N)C(=O)N2CC[C@@H](C)C[C@@H]2C(=O)O)C1` (some centres not stated), the Potency result in assay [1], in assay [2], in [8], in [5] and in [6] was “inactive” in each case. In addition, in assay [3], the Potency was 20.8 µM (active).
For `CC(=O)N1CCN(c2ccc(OCc3nn(C)c(C)c3-c3cccc4c(CCCOc5cc(C)c(Cl)c(C)c5)c(C(=O)O)n(Cc5cccnc5)c34)cc2)CC1`, the Potency result in assay [1], in [7], in [3] and in assay [5] was “inactive” in each case.
Turning to `CN1CCN(c2ncc(-c3cc(Cl)cc(Cl)c3Cl)c(N)n2)CC1`, the Potency entry in [1], in assay [2], in [7], in assay [4], in assay [8] and in assay [6] was “inactive” each time. Further, in assay [5], the Potency is 20.9 µM (active).
For the molecule `CCC[C@H](N[C@@H](C)C(=O)N1[C@@H]2CCCC[C@H]2C[C@H]1C(=O)O)C(=O)OCC`, the Potency entry in assay [1], in assay [2], in [7], in [5] and in assay [6] was “inactive” throughout.
As to `O=C1Nc2ccc(I)cc2C1=Cc1cc(Br)c(O)c(Br)c1`, the Potency result (in assay [2]; in assay [7]; in assay [4]; in assay [5]; with Furin (Homo sapiens); in assay [13]) was “inactive” throughout. For the same molecule, the Potency result in [14] is “inactive”. The Potency was 1.17 µM (active) in [3], 12.1 µM (active) in assay [6] and 24.8 µM (active) in assay [12].
Turning to `CC(C)=CCCC(C)=CCCC(C)=CCCC(C)=CCCC(C)=CCCC(C)=CCCC(C)=CCCC(C)=CCCC(C)=CCO`, the Potency entry in assay [6] is “inactive”.
Regarding `Cc1ccc(S(=O)(=O)Nc2nc3ccccc3nc2Nc2ccc3nsnc3c2)cc1`, the Potency entry in assay [5] and in assay [6] was “inactive” throughout.
As to `COc1cc2ncnc(Nc3cc(Br)c(O)c(Br)c3)c2cc1OC`, the Potency entry in [7], in assay [4], in assay [8], in assay [6] and in [15] was “inactive” each time.
On to `Cc1csc(-c2nnc(Nc3ccc(Oc4ncccc4-c4ccnc(N)n4)cc3)c3ccccc23)c1`, for which the Potency result in assay [7], in [3], in [8] and in [11] was “inactive” in each case. Moreover, in assay [5], the Potency is 6.62 µM (active).
Regarding `COc1cc(Cl)cn2c(-c3cccc(NC4CNC4)n3)cnc12`, the Potency (with Furin (Homo sapiens); in assay [13]) was 27.1 µM (active) each time. The Potency result in [14] is “inactive”.

Source of the values: PubChem BioAssay (NCATS).
